Reference: ChEMBL document CHEMBL3988442, “University of Dundee, Small-Polar-MMV Screening Library” (2021)
Screen size: about 38,000 compounds; about 1,200 (3.2%) showed an effect of 50% or more. The median lay at about -58%. The list comes from a sample in which strong results are over-represented; it also holds similar structures and randomly drawn compounds.

What follows are compounds tested on Plasmodium falciparum (assay: Calibr Malaria Delayed Death Assay SOP). Conditions: concentration 4.99e-06 (unit not given; other assays of the set use mol/L).
Type: functional, organism-based
Design: scale not given: in the data most compounds retested in dose-response had high values

Point of comparison: `CN1CC2(CCN(Cc3cccc(C#N)c3)CC2)CC1=O`, “Percent Effect” value -15.68%. Against it:
- Cc1cnc(C(NC(=O)NCc2nc(C3CC3)no2)C2CC2)s1 (configuration not stated) — lower, -34.97%
- Cc1ccc(N2CCO[C@H]3CN(Cc4cccs4)C[C@H]32)nn1.O=C(O)C(F)(F)F.O=C(O)C(F)(F)F — lower, -16.91%
- CCN(CC)Cc1cc(=O)n2c(n1)CN(C(=O)c1ccnnc1)CCC2.O=C(O)C(F)(F)F — lower, -110.9%
- Cc1ccc(CN2CC[C@H]3OCC[C@@]3(C(=O)N3CCCO3)C2)o1.O=C(O)C(F)(F)F — lower, -80.01%
- CC(C)c1nnc2sc(CC3CN(C(C)C)CCO3)nn12 (configuration not stated) — lower, -105.6%
- CCCS(=O)(=O)N1Cc2nccn2CC(Cn2cncn2)C1 (configuration not stated) — lower, -125.8%
- c1cc(-c2n[nH]cc2-c2ccnc(N3CCCCCC3)n2)ccn1 — higher, 76.99%
- NC(=O)C1CCN(c2nccc(-c3c[nH]nc3C3CCCCC3)n2)CC1 — higher, 12.3%
- c1cc(-c2c[nH]nc2C2CCCCC2)nc(N2CCCCCC2)n1 — higher, -3.373%
- CC(NC(=O)N1CCNC(=O)CC1)c1c(F)cccc1Cl (configuration not stated) — lower, -91.59%
- COCCC(=O)N1CCC2(COCc3cnc(-c4cccnc4)nc32)C1 (configuration not stated) — lower, -64.26%
- Cc1cncc(C(=O)N[C@@H]2CC[C@@H](N3CCOCC3)[C@@H]2O)c1 — lower, -132.2%
- CNC(=O)c1ccc(C(=O)N2CCCC(n3ccnc3C)C2)cn1 (configuration not stated) — lower, -171.6%
- CC(C)c1ccc(CN2C(=O)C3(CCNCC3)Nc3ccccc32)cc1 — higher, 81.43%
- Cl.O=C1CC2(CCCNC2)C(=O)N1Cc1ccccc1 (configuration not stated) — lower, -18.54%
- N#Cc1cccc(CN2C(=O)C3(CCNCC3)Nc3ccccc32)c1 — higher, 66.93%
- Cl.O=C1CC2(CCNCC2)C(=O)N1Cc1ccc(F)cc1 — lower, -53.59%
- CCN1CC2(CCC1=O)CCN(Cc1cccc(C#N)c1)CC2 — lower, -206%
- Cl.O=C1CC2(CCCNC2)C(=O)N1Cc1ccc(F)cc1 (configuration not stated) — lower, -29.07%
- NC(=O)c1ccc(CN2C(=O)C3(CCNCC3)Nc3ccccc32)cc1 — higher, -6.416%
- C=Cc1ccc(CN2C(=O)C3(CCNCC3)Nc3ccccc32)cc1 — higher, 87.33%
- c1ccc2c(c1)COC1(CCCC1)N2 — lower, -67.59%
- Cn1nc(CN2CCCCC2)c2c1CN(C(=O)c1ccccc1)C2 — lower, -57.34%
- CC(C)NC(=O)c1nn(C)c(NC(=O)Cc2ccccc2)c1F — lower, -24.59%
- Cc1nc(CNC(=O)NC2CCN(c3ncccn3)CC2)cs1 — lower, -218.9%
- CCOCCCn1c(NC(=O)c2cc(C)no2)nc2ccccc21 — lower, -48.09%
- Cn1cccc1C(=O)N1C[C@H]2CC[C@@H]1CN(Cc1cscn1)C2 — higher, -15.16%
- O=S(=O)(c1cc(F)ccc1F)N1CCCC1c1ccco1 (configuration not stated) — lower, -139.7%
- Cc1ccc(CN2CCCC3(CCN(Cc4ccc(C)o4)C3)C2)o1 (configuration not stated) — higher, 14.98%
- CCN1CCCC(O)(CN(C)Cc2ccc(C)o2)C1 (configuration not stated) — higher, 18.1%
- Cc1ccc(CN(C)CC2(O)CCCN(C)C2)o1 (configuration not stated) — higher, 53.08%
- O=C(c1ccccn1)N1CCc2ncnc(-c3ccncc3)c2CC1 — lower, -17.27%
- COc1cccc(OC)c1-c1ccnc2cc(CC(=O)N(C)C)nn12 — lower, -114.9%
- CC(C)NC(=O)CC1CC2(CCN(S(C)(=O)=O)CC2)c2ccccc21 (configuration not stated) — lower, -30.05%
- Cc1cccnc1CNC[C@H]1Cn2cc(-c3ccccc3)nc2CO1 — higher, 30.07%
- Cn1ccnc1CNC[C@H]1Cn2cc(-c3ccccc3)nc2CO1 — higher, 55.94%
- Cc1ccc(-c2cn3c(n2)CO[C@@H](CNCc2cnn(C)c2)C3)cc1 — lower, -51.89%
- Cc1ccc(CNC[C@H]2Cn3cc(-c4ccccc4)nc3CO2)cc1 — lower, -116.4%
- Cc1ccc(-c2cn3c(n2)CO[C@@H](CNCc2nccn2C)C3)cc1 — higher, 87.31%
- COc1ccc(-c2cn3c(n2)CO[C@@H](CNCc2nccn2C)C3)cc1 — higher, 20.49%
- Fc1ccccc1OC1CCN(CCn2cc3ccccc3n2)CC1 — lower, -71.75%
- CCC1CN(CC(=O)N2CCCC2)CCN1CCOC (configuration not stated) — lower, -62.36%
- Cc1ccc(N2CCC3(CCN(C(=O)c4ccsc4)CC3)C2)nn1 — higher, -9.92%
- NC(=O)N1CCC2(CCN(Cc3ccccn3)C2=O)C1.O=C(O)C(F)(F)F (configuration not stated) — lower, -110.7%
- COCC(O)CN1CCC(=O)N(Cc2ccccc2)Cc2ccccc21 (configuration not stated) — lower, -18.3%
- COc1ncccc1CNCc1c(C(C)C)nn(C)c1OC — lower, -36.33%
- COc1c(CNCC(c2cccc(F)c2)N(C)C)c(C(C)C)nn1C (configuration not stated) — higher, 19.73%
- CC(C)c1nn(C)c(N(C)C)c1CNCC(O)c1ccccc1 (configuration not stated) — lower, -60.19%
- COc1ncccc1CNCc1c(C(C)C)nn(C)c1N(C)C — higher, 6.61%
- CC(C)c1nn(C)c(Cl)c1CNCC(O)c1cccc(F)c1.Cl (configuration not stated) — higher, 81.83%
- COc1ncccc1CNCc1c(C(C)C)nn(C)c1Cl — higher, 51.46%
- CC(C)c1nn(C)c(N(C)C)c1CNCC(O)c1ccccc1F (configuration not stated) — lower, -90.64%
- CC(C)c1nn(C)c(N(C)C)c1CNCC(O)c1cccc(F)c1 (configuration not stated) — higher, 28.02%
- CC(C)OCCCNC(=O)c1cccnc1N1CCOCC1 — lower, -113.7%
- Cn1ccnc1CN1CCCN(C(=O)c2ccc3c(c2)OCO3)CC1 — lower, -109.5%
- O=C(Nc1nncs1)N1CCC(c2ccc(O)cc2)CC1 — lower, -154%
- CCN1C(=O)CCCC12CCCN(C(=O)c1conc1C)C2 (configuration not stated) — lower, -139.9%
- CCCS(=O)(=O)N1CCC2(CN(c3ccccc3)C(=O)CN2C)C1.O=C(O)C(F)(F)F (configuration not stated) — lower, -40.82%
- CC1Oc2c(cccc2C(=O)N2CCCCCC2)NC1=O (configuration not stated) — lower, -198.9%
- Cc1cccc(CN(Cc2ccccc2)Cc2nccs2)n1 — lower, -42.32%
- Cc1nc[nH]c1CN(Cc1ccccc1)Cc1nccs1 — higher, 74.62%
- c1ccc(CN(Cc2ncc[nH]2)Cc2nccs2)cc1 — higher, 15.24%
- Cc1cccc(CN2CC[C@@H]3O[C@@H](C(=O)N4CCN(C)CC4)C[C@@H]32)c1 — higher, 7.549%
- Cc1nc2ccnn2c(C)c1CCC(=O)N1CCSCC1 — lower, -118.8%
- Cc1cccc(N2CCOCC3(C2)CN(c2cnn(C)c2)C(=O)CO3)n1.O=C(O)C(F)(F)F (configuration not stated) — lower, -79.15%
- Cc1cccc(N2CCOCC3(C2)CN(c2ccoc2)C(=O)CO3)n1.O=C(O)C(F)(F)F (configuration not stated) — higher, 65.62%
- Cc1cccc(N2CCOCC3(C2)CN(c2ccccc2)C(=O)CO3)n1.O=C(O)C(F)(F)F (configuration not stated) — lower, -64.15%
- OC1(CN2CCOC(Cn3cncn3)C2)CCCCC1 (configuration not stated) — lower, -41.07%
- CN(Cc1cc2n(n1)CCCNC2)Cc1n[nH]c2c1CCC2 — lower, -43.74%
- Cc1ccc2[nH]c(CN(C)Cc3n[nH]c4c3CCC4)nc2c1 — higher, 82.04%
- CN(Cc1cc2n(n1)CCNC2)Cc1n[nH]c2c1CCCCC2 — higher, -6.476%
- Cc1ccc2nc(CN(C)Cc3[nH]nc4c3CCC4)[nH]c2c1C — higher, 36.38%
- CN(Cc1cc2n(n1)CCNC2)Cc1n[nH]c2c1CCC2 — lower, -20.1%
- Cc1ccc2nc(CN(C)Cc3n[nH]c4c3CCCCC4)[nH]c2c1C — higher, 85.65%
- CCn1nc(CC(C)C)cc1C(=O)NCCCN1CCOCC1 — lower, -66.39%
- CN(Cc1ccc2c(c1)OCCO2)Cn1nc(C(C)(C)C)ccc1=O — lower, -39.48%
- CN(Cc1ccncc1)C1COC2(CCN(Cc3nccn3C)CC2)C1.O=C(O)C(F)(F)F.O=C(O)C(F)(F)F.O=C(O)C(F)(F)F (configuration not stated) — lower, -27.83%
- O=C(O)C(F)(F)F.O=C1[C@H]2CN(S(=O)(=O)C3CC3)C[C@H]2CN1Cc1cccnc1 — higher, -0.2941%
- CC(=O)C1(c2ccccc2)CCN(C(=O)CC2CNCCO2)CC1 (configuration not stated) — lower, -46.22%
- CC(=O)C1(c2ccccc2)CCN(C(=O)C2CNCCO2)CC1 (configuration not stated) — lower, -83.28%
- O=C(C1CNCCO1)N1CCCC(c2ccccc2)(c2ccccc2)C1 (configuration not stated) — higher, 79.21%
- O=C(c1cccnc1SC/C=C/c1ccccc1)N1CCOCC(O)C1 (configuration not stated) — higher, 53.57%
- O=C(c1cccnc1SCc1ccccc1)N1CCOCC1 — lower, -36.51%
- O=C(c1cccnc1SC/C=C/c1ccccc1)N1CC[C@H](O)C1 — lower, -73.62%
- O=C(O)C(F)(F)F.c1ccc2c(c1)N(CC1CCOC1)CC21CCN(c2cnccn2)CC1 (configuration not stated) — higher, 68.42%
- Cc1cnc(N2CCC3(CCN(CC4CC4)C3=O)CC2)nc1 — lower, -170.6%
- O=C(O)C(F)(F)F.c1cnc(N2CCC3(CC2)CN(CC2CC2)c2ccccc23)nc1 — higher, 85.9%
- c1cnc(N2CC3(CCN(C4CCOC4)CC3)c3ccccc32)nc1 (configuration not stated) — lower, -111.6%
- O=C(O)C(F)(F)F.O=C(O)C(F)(F)F.OCCN1CC2(CCN(CC3CC3)CC2)c2ccccc21 — lower, -50.6%
- CCS(=O)(=O)N1CCC2(CC1)CN(CC1CCOC1)c1ccccc12.O=C(O)C(F)(F)F (configuration not stated) — higher, 19.88%
- CS(=O)(=O)N1CCC2(CC1)CN(CC1CCOC1)c1ccccc12.O=C(O)C(F)(F)F (configuration not stated) — lower, -57.4%
- O=C(O)C(F)(F)F.O=C1N(CC2CC2)CCC12CCN(c1ncccn1)CC2 — higher, 4.695%
- COC[C@@H]1CCC[C@@]12CN(C(=O)N1CCCC1)CCO2 — lower, -140.1%
- Cc1ccc(C(=O)N2CCC3(CCN3Cc3ccc(F)cc3)C2)cn1.O=C(O)C(F)(F)F (configuration not stated) — lower, -82.72%
- CC(C)C(C(=O)N1CCCN(c2cccnn2)CC1)n1cncn1 (configuration not stated) — higher, -14.43%
- CN(C)S(=O)(=O)c1ccc2c(c1)N(Cc1ccccn1)CCC2 — lower, -104.8%
